Some compounds were tested as several samples or in several runs, with calls that do not always agree. The source made the active and inactive calls. The calls were made as follows: active = hit-call score of the fitted dose curve at least 0.9, where 1 is the maximum; inactive = score below 0.9.
Tests used:
[1] = ATG_GLI_CIS: Attagene CIS-FACTORIAL HepG2 Assay for human Zinc Finger Protein GLI1 (AID 2282945); details: HepG2, Attagene cis-factorial reporter mRNA, GLI element; actives raise or lower the signal
Method in brief: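 HepG2 cells transiently transfected with cis-promoter multiplexed reporter units report endogenous transcription factor activity. After 24 h chemical exposure, reporter mRNA was quantified by RT-PCR, 6-FAM labelling, HpaI digestion and capillary electrophoresis, with bidirectional fitting against DMSO.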

[2] = target: Bile acid receptor (Homo sapiens) (UniProt Q96RI1); test: ATG_IR1_CIS: Attagene CIS-FACTORIAL HepG2 Assay for human Nuclear Receptor Subfamily 1 Group H Member 4 (NR1H4), IR1 submotif (AID 2282946); details: IR1 reporter transcription, actives raise or lower the signal
Chain of Bile acid receptor (Homo sapiens) (Q96RI1 whole entry, looked up): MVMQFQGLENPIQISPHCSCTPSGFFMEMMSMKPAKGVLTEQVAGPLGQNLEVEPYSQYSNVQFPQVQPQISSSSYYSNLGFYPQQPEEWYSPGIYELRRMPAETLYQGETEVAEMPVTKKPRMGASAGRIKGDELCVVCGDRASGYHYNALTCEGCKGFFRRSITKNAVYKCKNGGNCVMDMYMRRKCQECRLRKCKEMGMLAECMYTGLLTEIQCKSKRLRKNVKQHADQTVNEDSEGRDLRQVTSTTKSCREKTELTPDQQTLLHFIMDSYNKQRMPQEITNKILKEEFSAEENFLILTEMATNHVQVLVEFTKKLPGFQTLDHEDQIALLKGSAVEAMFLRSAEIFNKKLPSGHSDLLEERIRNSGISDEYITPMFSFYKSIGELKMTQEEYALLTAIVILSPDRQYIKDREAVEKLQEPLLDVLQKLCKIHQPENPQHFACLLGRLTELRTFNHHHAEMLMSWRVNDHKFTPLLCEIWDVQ
Method in brief: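 Transient MRTU transfection, HepG2; 24 h dosing; RNA → RT-PCR → 6-FAM primer extension → HpaI digest → capillary electrophoresis fluorescence. Gain/loss of signal fitted relative to DMSO.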

[3] = ATG_GRE_CIS: Attagene CIS-FACTORIAL HepG2 Assay for human Glucocorticoid Response Elements (GRE) (AID 2282947); details: HepG2 GRE cis-reporter, Attagene multiplex mRNA; actives raise or lower the signal
Method in brief: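 Following 24 h chemical exposure of transiently transfected HepG2 cells, total RNA was reverse-transcribed and reporter cDNA amplified, fluorescently labelled and sized by capillary electrophoresis. Signal gain or loss was fitted relative to DMSO vehicle.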

[4] = ATG_ISRE_CIS: Attagene CIS-FACTORIAL HepG2 Assay for human Interferon Regulatory Factor 1 (IRF1) binding to an Interferon-Stimulated Response Element (ISRE) (AID 2282948); details: HepG2 ISRE cis-reporter (Attagene), mRNA transcription readout; actives raise or lower the signal
Method in brief: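 HepG2 cells transiently transfected with multiplexed cis-promoter reporter units; after 24 h compound exposure, reporter mRNA quantified by RT-PCR, FAM labelling, HpaI digestion and capillary electrophoresis. Bidirectional fit versus DMSO baseline.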

[5] = ATG_M_32_CIS: Attagene CIS-FACTORIAL HepG2 Assay for M32 Transcription Factor (Internal Marker) (AID 2282949); details: HepG2 Attagene cis-factorial M32 reporter, mRNA; actives raise or lower the signal;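 also: background control marker of the multiplexed CIS panel rather than a real target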
Method in brief: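 Fluorescent capillary electrophoresis peaks of HpaI-digested, FAM-labelled RT-PCR reporter products give the signal. Source: transiently transfected human liver HepG2 cells, 24 h after chemical dosing; bidirectional fitting against DMSO.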

[6] = ATG_M_06_CIS: Attagene CIS-FACTORIAL HepG2 Assay for M06 Transcription Factor (Internal Marker) (AID 2282950); details: HepG2 Attagene CIS-FACTORIAL M06 internal marker reporter; actives raise or lower the signal
Method in brief: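 Measured 24 h post-dosing in transiently transfected HepG2 cells, this internal-marker endpoint reports reporter mRNA via RT-PCR with fluorescent primer extension and capillary electrophoresis. DMSO served as negative control and baseline for bidirectional fitting.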

[7] = target: Hypoxia-inducible factor 1-alpha (Homo sapiens) (UniProt Q16665); test: ATG_HIF1a_CIS: Attagene CIS-FACTORIAL HepG2 Assay for human Hypoxia Inducible Factor 1 (HIF1A) (AID 2282951); details: HepG2 Attagene cis-factorial HIF1a reporter transcription; actives raise or lower the signal
Chain of Hypoxia-inducible factor 1-alpha (Homo sapiens) (Q16665 whole entry, looked up): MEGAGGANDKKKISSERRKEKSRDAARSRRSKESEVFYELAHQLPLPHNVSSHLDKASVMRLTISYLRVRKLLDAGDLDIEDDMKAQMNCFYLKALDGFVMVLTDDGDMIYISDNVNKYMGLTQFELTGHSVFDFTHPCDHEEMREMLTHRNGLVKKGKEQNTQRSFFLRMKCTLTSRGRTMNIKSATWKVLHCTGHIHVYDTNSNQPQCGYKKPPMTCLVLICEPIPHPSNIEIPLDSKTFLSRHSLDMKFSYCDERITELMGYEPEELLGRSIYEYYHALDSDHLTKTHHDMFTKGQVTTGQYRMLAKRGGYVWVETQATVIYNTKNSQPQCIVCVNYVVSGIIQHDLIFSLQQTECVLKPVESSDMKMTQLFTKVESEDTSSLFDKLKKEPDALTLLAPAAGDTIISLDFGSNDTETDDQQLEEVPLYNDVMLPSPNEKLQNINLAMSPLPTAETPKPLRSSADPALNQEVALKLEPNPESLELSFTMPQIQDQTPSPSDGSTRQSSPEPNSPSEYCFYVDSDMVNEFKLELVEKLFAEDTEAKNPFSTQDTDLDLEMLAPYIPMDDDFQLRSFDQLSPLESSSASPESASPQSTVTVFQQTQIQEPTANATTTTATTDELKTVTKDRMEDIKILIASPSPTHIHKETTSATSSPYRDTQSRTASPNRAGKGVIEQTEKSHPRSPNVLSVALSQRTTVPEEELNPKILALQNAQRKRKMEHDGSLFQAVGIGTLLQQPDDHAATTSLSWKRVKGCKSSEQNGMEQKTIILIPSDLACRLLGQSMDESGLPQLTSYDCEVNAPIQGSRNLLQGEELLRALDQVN
Method in brief: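 Dosed 24 h, transfected HepG2 cells yielded total RNA whose reporter transcripts were RT-PCR-amplified and sized by capillary electrophoresis using fluorescent labelling; DMSO defined baseline, with gain and loss of signal both fitted.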

[8] = target: Hepatocyte nuclear factor 6 (Homo sapiens) (UniProt Q9UBC0); test: ATG_HNF6_CIS: Attagene CIS-FACTORIAL HepG2 Assay for human Hepatocyte Nuclear Factor 6 (HNF6) (AID 2282952); details: HepG2 Attagene cis-factorial HNF6 reporter transcription; actives raise or lower the signal
Chain of Hepatocyte nuclear factor 6 (Homo sapiens) (Q9UBC0 whole entry, looked up): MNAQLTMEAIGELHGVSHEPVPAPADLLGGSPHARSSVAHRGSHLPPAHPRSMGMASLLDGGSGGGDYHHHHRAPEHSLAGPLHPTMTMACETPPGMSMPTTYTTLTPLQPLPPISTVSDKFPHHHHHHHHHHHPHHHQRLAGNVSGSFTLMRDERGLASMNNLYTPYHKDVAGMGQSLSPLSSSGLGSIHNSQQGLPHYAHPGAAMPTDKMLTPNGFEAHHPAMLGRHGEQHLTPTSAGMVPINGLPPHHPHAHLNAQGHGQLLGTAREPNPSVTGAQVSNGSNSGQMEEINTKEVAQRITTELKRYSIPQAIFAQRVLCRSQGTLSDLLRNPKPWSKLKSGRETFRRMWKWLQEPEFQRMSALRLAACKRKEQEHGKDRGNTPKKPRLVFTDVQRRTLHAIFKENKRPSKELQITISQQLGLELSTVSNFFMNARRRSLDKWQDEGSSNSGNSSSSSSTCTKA
Method in brief: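 Multiplexed mRNA reporter assay in transfected HepG2; 24 h dosing; RT-PCR plus capillary electrophoresis fluorescence; DMSO-referenced bidirectional curve fitting.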

[9] = target: Heat shock factor protein 1 (Homo sapiens) (UniProt Q00613); test: ATG_HSE_CIS: Attagene CIS-FACTORIAL HepG2 Assay for human Heat Shock Transcription Factor 1 (HSE) (AID 2282953); details: HepG2 HSE cis-reporter, Attagene RNA transcription; actives raise or lower the signal
Chain of Heat shock factor protein 1 (Homo sapiens) (Q00613 whole entry, looked up): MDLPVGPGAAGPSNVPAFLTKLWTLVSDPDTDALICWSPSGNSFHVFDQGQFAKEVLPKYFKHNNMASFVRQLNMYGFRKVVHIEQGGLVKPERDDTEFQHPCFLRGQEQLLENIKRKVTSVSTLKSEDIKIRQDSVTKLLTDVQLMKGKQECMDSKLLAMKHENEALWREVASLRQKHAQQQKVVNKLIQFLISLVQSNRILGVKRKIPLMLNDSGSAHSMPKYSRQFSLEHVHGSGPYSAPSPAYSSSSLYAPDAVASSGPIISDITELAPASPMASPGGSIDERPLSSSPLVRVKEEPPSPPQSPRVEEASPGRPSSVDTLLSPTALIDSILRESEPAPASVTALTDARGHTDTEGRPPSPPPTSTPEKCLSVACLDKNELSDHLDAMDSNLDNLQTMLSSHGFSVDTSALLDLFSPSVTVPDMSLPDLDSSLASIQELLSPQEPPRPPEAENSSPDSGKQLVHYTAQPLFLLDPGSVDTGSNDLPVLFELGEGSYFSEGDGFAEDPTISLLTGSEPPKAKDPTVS
Method in brief: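 Reporter mRNA induction in HepG2 is measured 24 h after dosing, using transiently transfected multiplexed cis-regulated reporter units. Signal comes from capillary electrophoresis of labelled RT-PCR products, with DMSO as negative control.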

[10] = ATG_MRE_CIS: Attagene CIS-FACTORIAL HepG2 Assay for human Metal Responsive Element (MRE) (AID 2282954); details: HepG2 MRE cis-reporter transcription, Attagene multiplex; actives raise or lower the signal
Method in brief: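 Step one: transfect HepG2 with cis-regulated reporter units. Step two: dose 24 h. Step three: isolate RNA, RT-PCR, 6-FAM label, HpaI digest, capillary electrophoresis. Fit bidirectionally to DMSO.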

[11] = ATG_PBREM_CIS: Attagene CIS-FACTORIAL HepG2 Assay for human Phenobarbital-responsive Enhancer Module (PBREM) (AID 2282955); details: HepG2 PBREM cis-reporter, Attagene multiplexed transcription; actives raise or lower the signal
Method in brief: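 Transfected liver-derived HepG2 cells exposed 24 h; PBREM reporter transcript quantified via RT-PCR and capillary electrophoresis, with activity in either direction referenced to DMSO.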

[12] = target: Paired box protein Pax-6 (Homo sapiens) (UniProt P26367); test: ATG_Pax6_CIS: Attagene CIS-FACTORIAL HepG2 Assay for human Paired Box 6 (PAX6) (AID 2282956); details: HepG2 CIS-FACTORIAL PAX6 reporter transcription, RNA readout; actives raise or lower the signal
Chain of Paired box protein Pax-6 (Homo sapiens) (P26367 whole entry, looked up): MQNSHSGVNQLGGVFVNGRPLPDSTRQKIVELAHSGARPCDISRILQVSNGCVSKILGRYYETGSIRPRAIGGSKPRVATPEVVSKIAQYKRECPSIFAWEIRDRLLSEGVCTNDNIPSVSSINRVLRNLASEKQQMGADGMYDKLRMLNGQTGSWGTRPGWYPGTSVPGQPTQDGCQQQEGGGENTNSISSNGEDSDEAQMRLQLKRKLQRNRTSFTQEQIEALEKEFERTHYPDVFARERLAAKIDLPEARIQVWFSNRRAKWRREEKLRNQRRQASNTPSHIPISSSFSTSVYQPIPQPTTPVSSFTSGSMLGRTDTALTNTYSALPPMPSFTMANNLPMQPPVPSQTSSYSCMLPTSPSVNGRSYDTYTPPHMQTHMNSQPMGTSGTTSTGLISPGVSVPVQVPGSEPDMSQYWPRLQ
Method in brief: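 HepG2 cells transiently transfected with multiplexed cis-promoter reporter units (endogenous TF activity) were dosed for 24 h. Reporter mRNA was quantified by RT-PCR, 6-FAM labeling, HpaI digestion and capillary electrophoresis; bidirectional fitting versus DMSO baseline.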

[13] = ATG_PXRE_CIS: Attagene CIS-FACTORIAL HepG2 Assay for human Pregnane X Receptor Element (PXRE) (AID 2282957); details: HepG2 Attagene CIS-FACTORIAL PXRE reporter, mRNA; actives raise or lower the signal
Method in brief: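 Cells: HepG2, transiently transfected reporter units under cis promoter control. Exposure: 24 h. Detection: reporter mRNA via RT-PCR/CE fluorescence; bidirectional fitting, DMSO-referenced.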

[14] = ATG_PPRE_CIS: Attagene CIS-FACTORIAL HepG2 Assay for human Peroxisome Proliferator-activated Response Element (PPRE) (AID 2282958); details: HepG2 PPRE cis-element reporter, Attagene transcription factor profiling; actives raise or lower the signal
Method in brief: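 Measured endpoint: PPRE-controlled reporter mRNA, detected by RT-PCR and capillary electrophoresis fluorescence, from transiently transfected HepG2 cells 24 h after dosing. Curves fitted in both directions using DMSO baseline.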

[15] = ATG_RORE_CIS: Attagene CIS-FACTORIAL HepG2 Assay for human RAR-related Orphan Receptor Element (RORE) (AID 2282959); details: HepG2 Attagene cis-factorial RORE reporter, mRNA; actives raise or lower the signal
Method in brief: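 Transiently transfected HepG2 reporter cells were treated 24 h. Reporter transcripts were detected by RT-PCR and capillary electrophoresis, with bidirectional fitting against DMSO.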

[16] = ATG_Sox_CIS: Attagene CIS-FACTORIAL HepG2 Assay for human SRY-box transcription factor (SOX) (AID 2282960); details: HepG2 Attagene cis-factorial SOX reporter, mRNA; actives raise or lower the signal
Method in brief: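 Gain- or loss-of-signal endpoint, fitted bidirectionally with DMSO as negative control. Based on reporter mRNA from transfected HepG2 cells harvested 24 h post-treatment and quantified via RT-PCR and capillary electrophoresis.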

[17] = target: Transcription factor Sp1 (Homo sapiens) (UniProt P08047); test: ATG_Sp1_CIS: Attagene CIS-FACTORIAL HepG2 Assay for human Specificity Protein 1 (Sp1) (AID 2282961); details: HepG2 Sp1 cis-reporter transcription, actives raise or lower the signal
Chain of Transcription factor Sp1 (Homo sapiens) (P08047 whole entry, looked up, the tested form may be a part): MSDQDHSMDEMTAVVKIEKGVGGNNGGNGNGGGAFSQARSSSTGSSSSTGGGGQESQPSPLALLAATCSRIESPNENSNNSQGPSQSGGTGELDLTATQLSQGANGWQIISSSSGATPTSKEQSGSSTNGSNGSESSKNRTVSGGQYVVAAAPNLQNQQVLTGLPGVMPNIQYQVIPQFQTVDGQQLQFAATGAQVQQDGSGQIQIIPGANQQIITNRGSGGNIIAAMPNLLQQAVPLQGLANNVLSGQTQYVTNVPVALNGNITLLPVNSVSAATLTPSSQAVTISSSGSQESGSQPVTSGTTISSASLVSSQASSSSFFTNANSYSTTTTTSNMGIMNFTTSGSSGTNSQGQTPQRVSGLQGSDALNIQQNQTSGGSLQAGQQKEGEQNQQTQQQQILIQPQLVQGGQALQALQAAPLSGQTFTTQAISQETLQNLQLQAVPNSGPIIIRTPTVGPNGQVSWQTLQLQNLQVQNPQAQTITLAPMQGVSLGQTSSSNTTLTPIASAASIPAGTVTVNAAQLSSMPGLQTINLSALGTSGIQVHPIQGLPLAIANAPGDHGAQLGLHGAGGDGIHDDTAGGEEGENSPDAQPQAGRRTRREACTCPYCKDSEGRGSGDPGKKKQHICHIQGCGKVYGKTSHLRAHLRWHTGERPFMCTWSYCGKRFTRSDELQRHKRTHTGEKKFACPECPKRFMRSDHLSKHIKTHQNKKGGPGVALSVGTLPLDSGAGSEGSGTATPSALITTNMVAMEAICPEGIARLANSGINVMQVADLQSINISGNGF
Method in brief: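 Endpoint reflects endogenous Sp1 transcriptional activity, not an exogenous fusion protein: HepG2 cells with transfected cis-regulated reporters, 24 h dosing, RT-PCR/capillary electrophoresis mRNA read-out, DMSO-normalised bidirectional fit.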

[18] = ATG_SREBP_CIS: Attagene CIS-FACTORIAL HepG2 Assay for human Sterol Regulatory Element Binding (SREBP) (AID 2282962); details: HepG2 Attagene cis-factorial SREBP reporter, mRNA; actives raise or lower the signal
Method in brief: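 HepG2 cells transiently transfected with multiplexed cis-element reporter units report endogenous transcription factor activity. After 24 h of chemical exposure, reporter mRNA was quantified by RT-PCR, 6-FAM labelling, HpaI digestion and capillary electrophoresis; bidirectional fits used DMSO as baseline.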

[19] = target: Signal transducer and activator of transcription 3 (Homo sapiens) (UniProt P40763); test: ATG_STAT3_CIS: Attagene CIS-FACTORIAL HepG2 Assay for human Signal Transducer and Activator of Transcription 3 (STAT3) (AID 2282963); details: HepG2, Attagene cis-factorial STAT3 reporter transcription; actives raise or lower the signal
Chain of Signal transducer and activator of transcription 3 (Homo sapiens) (P40763 whole entry, looked up): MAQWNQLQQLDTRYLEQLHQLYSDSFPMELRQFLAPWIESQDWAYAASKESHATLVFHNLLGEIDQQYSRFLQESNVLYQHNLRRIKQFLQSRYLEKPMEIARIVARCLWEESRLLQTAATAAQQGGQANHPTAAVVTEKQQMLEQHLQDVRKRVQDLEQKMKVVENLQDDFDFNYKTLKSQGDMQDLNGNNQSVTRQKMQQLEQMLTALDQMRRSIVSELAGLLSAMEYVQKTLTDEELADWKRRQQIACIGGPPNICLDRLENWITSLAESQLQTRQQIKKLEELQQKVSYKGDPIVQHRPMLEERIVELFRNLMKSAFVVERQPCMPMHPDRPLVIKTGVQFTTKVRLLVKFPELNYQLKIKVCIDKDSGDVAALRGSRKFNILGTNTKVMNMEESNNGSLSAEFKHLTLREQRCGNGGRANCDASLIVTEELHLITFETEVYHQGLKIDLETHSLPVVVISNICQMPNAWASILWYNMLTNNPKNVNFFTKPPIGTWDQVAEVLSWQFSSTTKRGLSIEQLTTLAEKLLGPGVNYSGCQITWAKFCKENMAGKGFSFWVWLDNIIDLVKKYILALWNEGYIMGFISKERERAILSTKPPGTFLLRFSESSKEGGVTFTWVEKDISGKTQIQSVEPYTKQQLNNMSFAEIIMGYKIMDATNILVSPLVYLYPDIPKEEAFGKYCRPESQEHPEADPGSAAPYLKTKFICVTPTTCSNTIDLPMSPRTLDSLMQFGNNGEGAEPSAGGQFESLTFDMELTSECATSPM
Method in brief: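 Transcript-level reporter assay. HepG2 transient MRTU transfection, 24 h exposure, fluorescence detection after RT-PCR and CE; DMSO baseline.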

[20] = ATG_TA_CIS: Attagene CIS-FACTORIAL HepG2 Assay for human TA Basal Promoter (AID 2282964); details: HepG2 Attagene CIS-factorial TA basal promoter reporter; actives raise or lower the signal
Method in brief: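 Cis-factorial format in HepG2: reporters report endogenous factors, not chimeric Gal4 fusions. After 24 h treatment, reporter transcripts were measured by RT-PCR-capillary electrophoresis fluorescence, analysed bidirectionally versus DMSO.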

Measured: AC50

O=C(O)C(F)(OC(F)(F)C(F)(OC(F)(F)C(F)(OC(F)(F)C(F)(F)C(F)(F)F)C(F)(F)F)C(F)(F)F)C(F)(F)F (centres undefined)
active: [13] 83.3 µM
inactive: [1] | [2] | [3] | [4] | [5] | [6] | [7] | [8] | [9] | [10] | [11] | [12] | [13] | [14] | [15] | [16] | [17] | [18] | [19] | [20]

Nc1ccc([N+](=O)[O-])cc1O
inactive: [1] | [2] | [3] | [4] | [5] | [6] | [8] | [9] | [10] | [11] | [12] | [13] | [14] | [15] | [16] | [17] | [18] | [19] | [20]
active: [7] 31 µM

C#C[C@]1(O)CC[C@H]2[C@@H]3CCc4cc(OC)ccc4[C@H]3CC[C@@]21C
active: [10] 7.54 µM | [13] 5.32 µM
inactive: [1] | [2] | [3] | [4] | [5] | [6] | [7] | [8] | [9] | [11] | [12] | [14] | [15] | [16] | [17] | [18] | [19] | [20]

CCCCCCS
inactive: [1] | [2] | [3] | [5] | [6] | [7] | [8] | [9] | [10] | [11] | [12] | [13] | [14] | [15] | [16] | [17] | [18] | [20]
active: [4] 133 µM

O=C(O)C(F)(F)C(F)(F)F
inactive: [1] | [2] | [3] | [4] | [5] | [6] | [7] | [8] | [9] | [10] | [11] | [12] | [13] | [14] | [15] | [16] | [17] | [18] | [19] | [20]

O=C(O)C=C(C(F)(F)F)C(F)(F)F
inactive: [1] | [2] | [3] | [4] | [5] | [6] | [7] | [8] | [9] | [10] | [11] | [12] | [13] | [14] | [15] | [16] | [17] | [18] | [19] | [20]

CC/C=C\CCOC(C)=O
inactive: [1] | [2] | [3] | [4] | [5] | [6] | [7] | [8] | [9] | [10] | [11] | [12] | [14] | [15] | [16] | [17] | [18] | [19] | [20]
active: [13] 70 µM

O[Si](c1ccccc1)(c1ccccc1)c1ccccc1
active: [1] 134 µM | [2] 10.2 µM | [10] 33.3 µM | [13] 0.897 µM | [18] 69.1 µM
inactive: [3] | [4] | [5] | [6] | [7] | [8] | [9] | [11] | [12] | [14] | [15] | [16] | [17] | [20]

Source: PubChem BioAssay (EPA / NIEHS)
